The source made the active and inactive calls. Rule for the calls: active = hit-call score of the fitted dose curve at least 0.9, where 1 is the maximum; inactive = score below 0.9.

One may read the AC50 as the concentration at which the activity in the assay is half-maximal.

Read-out in this test: Cytochrome P450 (CYP1A2), CYP1A2 (gene 1544)
Briefly: LTEA_HepaRG_CYP1A2: Life Technologies and Expression Analysis (LTEA) Assay for Cytochrome P450 (CYP1A2) using HepaRG (AID 2283479).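 For AC50: TaqMan qRT-PCR transcript level normalized to ACTB GAPDH and POLR2A.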 The settings on record: mRNA level, 48 h; actives raise or lower the signal. The method, then:
LTEA_HepaRG is a cell based, multiplexed-readout assay that uses HepaRG, a human liver cell line, with measurements taken at 48 hours after chemical dosing on a 96-well plate.LTEA_HepaRG_CYP1A2 is one of 102 assay component(s) measured in the LTEA HepaRG cell culture assay. It is a marker of NR mediated metabolism.Data from the assay component LTEA_HepaRG_CYP1A2 was analyzed into 1 endpoint. This assay endpoint, LTEA_HepaRG_CYP1A2, was analyzed with bidirectional fitting relative to DMSO as the negative control and baseline of activity. Using a type of inducible reporter, measures of mRNA induction for gain or loss-of-signal activity can be used to understand regulation of transcription factor activity. To generalize the intended target to other relatable targets, this assay endpoint is annotated to the cyp intended target family, where the subfamily is xenobiotic metabolism.
A total of 1060 chemcials from the ToxCast library were tested in eight-point concentration-response experiments. Cell culture and cytotoxicity assays were conducted at Thermo Fisher Scientific's Custom Services facility (Madison, WI). A single lot of human HepaRG cells (Thermo Fisher Scientific, Frederick, MD) was used for the cell culture experiments. 96-well format collagen type I coated plates of human HepaRG cells were prepared using established methods. Briefly, cryopreserved HepaRG cells were thawed, plated at a density of approximately 100,000 cells/well in HepaRG Thaw, Plate, and General Purpose media (HPRG770, Thermo Fisher Scientific), and incubated for 48 hours. 0.5% DMSO was selected as vehicle control to balance the requisite need of DMSO in HepaRG cultures to maintain differentiation (for example, baseline metabolism, proportions of hepatocytes vs. cholangiocytes), while enabling further hepatic receptor pathway activation (for example, PXR and CAR) in response to chemical exposure. 48 hours after plating, the culture medium was replaced with HepaRG Serum-Free Incudtion Media. Cells were exposed to each test chemical in duplicate and maintained in CO2 incubators for another 48 hours. Chemical plates were thawed to room temperature and 200x concentrations of treatment groups were prepared. 8-point conentration-reponse curves were made with the highest exposure at 100 uM, followed by half-log dilutions, all in 0.5% DMSO. Each test plate contained variouse controls, induction positive controls (1mM phenobarbital), cytotoxicity positive controls ([…] aflatoxin B1), vehicle controls (0.5% DMSO), and total lysis controls (0.5% DMSO). Cell morphology images were taken using an Essen IncuCyte FLR automated microscope, with six 96-well plates imaged in about 24 minutes. Images were captured and exported and JPEG files. Spent culture media was transfered to black-well plates for the LDH assay, and remaining media was sorted at -80 C for later use. Cells were treated with RLT buffer and frozen until shipped for gene expression analysis. Total RNA was isolated from the cell suspension in 75 uL of Buffer RLT (Qiagen, Germantown, MD 20874) by Quintiles/Expression Analysis (Durham, NC) using a custom isolation procedure. Total RNA from each plate well was transferred to a preamplification plate. Fluidigm's 96.96 Dynamic ArrayTM (Fluidigm, Amsterdam, the Netherlands) technology was used for gene expression analyses by quantitative reverse transcription polymerase chain reaction (qRT-PCR, performed by Quintiles/Expression Analysis, Durham, NC)89. Standard TaqManTM Assays (Applied Biosystems/ThermoFisher Scientific, Foster City, CA) were used to assess the expression of 93 genes selected based on their selectivity and sensitivity to important hepatic receptors known to be modulated by environmental chemicals; importance in human hepatocyte functionality; and hepatotoxicity. […]
As to `CNC(=O)Oc1cccc2ccccc12`, the call was inactive. For `COCC(=O)N(c1c(C)cccc1C)C(C)C(=O)OC` (stereo not given), the compound was called inactive. `N#Cc1c[nH]cc1-c1cccc2c1OC(F)(F)O2`: the AC50 is 21.3 µM (active). With `CC(C)N1C(=O)N(c2ccccc2)CSC1=NC(C)(C)C`, the AC50 is 50 µM (active). Consider `Cc1ccc(N=CN(C)C=Nc2ccc(C)cc2C)c(C)c1`, for which the AC50 is 51.6 µM (active).

For the compound `Cc1c(COC(=O)[C@@H]2[C@H](/C=C(\Cl)C(F)(F)F)C2(C)C)cccc1-c1ccccc1`, the AC50 is 76.3 µM (active). Take `O=P(O)(O)CCCl`: the outcome was inactive. Turning to `COCc1cnc(C2=NC(C)(C(C)C)C(=O)N2)c(C(=O)O)c1` (stereo not given), the result was inactive.

For `CC(C)Nc1nc(Cl)nc(NC(C)C)n1`, the compound was called inactive. For `CC1(C)CCC(=Cc2ccc(Cl)cc2)C1(O)Cn1cncn1` (stereo not given), the AC50 was 23.3 µM (active).

Turning to `CCN(CC)c1nc(C)cc(OP(=S)(OC)OC)n1`, the AC50 is 38 µM (active). Consider `C=C(C)CN(CC)c1c([N+](=O)[O-])cc(C(F)(F)F)cc1[N+](=O)[O-]`, for which the AC50 was 33 µM (active). In the case of `C=CCOC(=O)C(C)(C)OC(=O)c1cc(-n2c(=O)cc(C(F)(F)F)n(C)c2=O)ccc1Cl`, the call was inactive. For the compound `N#CN=C1SCCN1Cc1ccc(Cl)nc1`, the outcome was inactive.

For `O=C(Nc1ccccc1-c1ccc(Cl)cc1)c1cccnc1Cl`, the result was inactive. As to `CCOc1cc(C(C)(C)C)ccc1C1COC(c2c(F)cccc2F)=N1` (stereo not given), the compound was classed as inactive. In the case of `COCC(C)N(C(=O)CCl)c1c(C)csc1C` (stereo not given), the compound was classed as inactive. Same read-out and setting: then `CC(C)N1C(=O)c2ccccc2NS1(=O)=O`, with “inactive”; and `Clc1cccc(C(Cl)(Cl)Cl)n1`, with “inactive”. Turning to `COC(=O)NC(=S)Nc1ccccc1NC(=S)NC(=O)OC`, the AC50 was 39 µM (active).

Take `COc1cc(Cl)c(OC)cc1Cl`: the AC50 is 50 µM (active). As for `COC(=O)c1c(C(F)F)nc(C(F)(F)F)c(C2=NCCS2)c1CC(C)C`, the AC50 is 50 µM (active). As to `CCOP(=S)(OCC)Oc1nc(Cl)n(C(C)C)n1`, the AC50 is 11.3 µM (active).

In the case of `CCNP(=S)(OC)O/C(C)=C/C(=O)OC(C)C` (stereo not given), the AC50 was 18 µM (active). Consider `Clc1nc(Cl)nc(Nc2ccccc2Cl)n1`, for which the AC50 was 20.1 µM (active). `CC1(C)CON(Cc2ccccc2Cl)C1=O`: the result was inactive. Take `CS(=O)(=O)c1ccc(C(=O)C2C(=O)CCCC2=O)c([N+](=O)[O-])c1`: the AC50 was 18.4 µM (active). For the compound `Nc1c(Cl)c(Cl)nc(C(=O)O)c1Cl`, the AC50 was 50 µM (active).

Take `CCOC(=O)C(C)OC(=O)c1cc(Oc2ccc(C(F)(F)F)cc2Cl)ccc1[N+](=O)[O-]` (stereo not given): the call was inactive. `O=C1C2CC=CCC2C(=O)N1SC(Cl)(Cl)Cl` (stereo not given): the result was inactive.

As for `CCOc1nc(F)cc2nc(S(=O)(=O)Nc3c(Cl)cccc3Cl)nn12`, the compound was classed as inactive.

Take `CCNC(=O)NC(=O)C(C#N)=NOC`: the result was inactive.

Take `CC(C)Oc1cccc(NC(=O)c2ccccc2C(F)(F)F)c1`: the AC50 was 80 µM (active). As to `CC(C)(C)C(=O)C(Oc1ccc(Cl)cc1)n1cncn1` (stereo not given), the result was inactive.

For the compound `CN=C=S`, the compound was classed as inactive. As to `COP(=S)(OC)SCn1nnc2ccccc2c1=O`, the AC50 was 33.6 µM (active). Take `CO/N=C(/C1=NOCCO1)c1ccccc1Oc1ncnc(Oc2ccccc2Cl)c1F`: the AC50 is 13.1 µM (active). Consider `CS(=O)(=O)c1cc(C(F)(F)F)ccc1C(=O)c1cnoc1C1CC1`, for which the result was inactive. `CCCCC(O)(Cn1cncn1)c1ccc(Cl)cc1Cl` (stereo not given): the AC50 was 87.4 µM (active). The same measure, in the same setting: then `COc1ccc(-c2ccccc2)cc1NNC(=O)OC(C)C`, with 74.5 µM (active).

(Values after PubChem BioAssay (EPA / NIEHS).)
